PubChem BioAssay AID1672 (Johns Hopkins Ion Channel Center, 2009)
Out of some 310,000 compounds screened, about 2,600 (0.84%) were called active. This is one part of a sample in which actives are shown more often than they occur. Unmarked numbers belong to inactive results.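 The calls were made as follows: active = fluorescence ratio B-score at or below minus 3 SD of library scores, with starting-brightness B-score within 2 SD (cut at about -4.2 in these data); inactive = the rest.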

target: Inward rectifier potassium channel 2 (Mus musculus) (UniProt P35561); assay: blocks the mouse Kir2.1 inward-rectifier potassium channel (AID 1672); settings: HEK293-Kir2.1, FluxOR thallium flux fluorescence; at 10 µM; hits give low values;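 also: channel flux triggered by added potassium and thallium sulfate stimulus; B-score of peak minus minimum fluorescence over baseline after thallium stimulus; more negative B-score means stronger Kir2.1 block with less thallium influx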
Sequence (P35561 whole entry, looked up): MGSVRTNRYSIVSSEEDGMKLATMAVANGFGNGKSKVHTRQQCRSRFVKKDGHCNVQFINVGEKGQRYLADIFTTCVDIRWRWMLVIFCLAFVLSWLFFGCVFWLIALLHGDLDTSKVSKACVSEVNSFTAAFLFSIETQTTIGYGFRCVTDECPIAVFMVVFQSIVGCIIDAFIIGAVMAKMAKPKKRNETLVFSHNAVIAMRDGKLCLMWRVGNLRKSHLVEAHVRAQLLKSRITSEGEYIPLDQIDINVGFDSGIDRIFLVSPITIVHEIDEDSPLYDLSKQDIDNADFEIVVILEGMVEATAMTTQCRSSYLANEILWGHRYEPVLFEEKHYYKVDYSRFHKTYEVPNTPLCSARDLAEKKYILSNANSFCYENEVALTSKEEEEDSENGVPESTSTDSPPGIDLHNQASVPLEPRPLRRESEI

SMILES | B-score
O=C(CCCN=C1NS(=O)(=O)c2ccccc21)OCC(=O)c1ccc(F)c(F)c1 | 0.45
O=C(Nc1ccc(-c2cscn2)cc1)C1CCCN(Cc2ccc(CO)o2)C1 (stereo unspecified) | -0.77
Cc1ccc(-c2nn(-c3ccccc3)cc2/C=C2\SC(=S)N(CCCCCC(=O)O)C2=O)o1 | -6 (active)
CC(=O)Nc1ccc(C(=O)NNC(=O)CCCCC(=O)NNC(=O)c2ccc(NC(C)=O)cc2)cc1 | 0.27
CC(Nc1nc(N2CCN(CCO)CC2)nc2ccccc12)c1ccccc1 (stereo unspecified) | -0.6
CC1CCN(C(=O)c2ccc3c(c2)NC(=O)CN3)CC1 | -1.15
Cc1ccc(C)c(-c2nnc(NC(=O)CS(=O)(=O)c3ccccc3)o2)c1 | 1.4
CC(C)c1ccc(S(=O)(=O)N2CCN(C(=O)CN3C(=O)NC(C)(c4ccccc4)C3=O)CC2)cc1 (stereo unspecified) | -0.17
CCCCOC(=O)Cn1c(=N)n(CCN(CC)CC)c2ccccc21 | 1.01
CCn1cc(CCC(=O)NCc2ccc(F)cc2)c2ccccc21 | -6.18 (active)
CC(=O)C12CC(C)=C(C)CC1CC1C3CCC4=CC(=O)CCC4(C)C3CCC12C (stereo unspecified) | 0.6
COc1ccccc1CSc1ncc(-c2ccc([N+](=O)[O-])cc2)[nH]1 | 0.65
COc1ccc(C(=O)OCC(=O)c2ccc(Cl)s2)c(OC)c1OC | 1.46
CC1CN(S(=O)(=O)c2ccccc2)C(C)CN1S(=O)(=O)c1ccccc1 (stereo unspecified) | -1.27
COc1ccccc1NC(=O)Nc1nc(CC(=O)Nc2ccccc2F)cs1 | -0.89
CC1(C)C=Cc2c(ccc3c2OC[C@@H](c2ccc(O)cc2O)C3)O1 | 0.26
FC(F)(F)c1ccc2c3n(nc2c1)CCN=C3c1ccc(Cl)cc1 | 0.62
Cc1cc(C(=O)CSc2nc(N)cc(=O)[nH]2)c(C)n1CCc1ccc(Cl)cc1 | -0.26
O=C(Nc1ccc2nc3n(c(=O)c2c1)CCCC3)c1ccc(Cl)nc1 | -0.4
COc1ccc(C(=O)Nc2cccc(NC(=O)c3ccc(OC)cc3OC)n2)c(OC)c1 | 1.64
O=C(/C=C/c1ccc2c(c1)OCO2)NCc1ccc(F)cc1 | -0.53

SMILES | B-score
COc1ccc(C(=O)Nc2ccccc2C(=O)N2CCN(c3ccccc3)CC2)cc1 | 0.29
O=C(COc1ccccc1Cl)Nc1ccccc1C(=O)NC1CC1 | -1.39
O=C(O)CN1CCN(C(c2ccccc2)c2ccccc2)CC1 | 0.58
CC(C)(C)Oc1ccccc1Nc1nc(NCCO)nc(N2CCCC2)n1 | 0.89
COc1ccc(Cn2nnc3c(=O)[nH]c(C4CCN(C(=O)c5ccccc5Cl)CC4)nc32)cc1 | 1.59
COc1ccccc1NS(=O)(=O)c1ccc(C(=O)N2CCN(c3ccccc3O)CC2)cc1 | -0.57
CN1CCN(CCCCOc2cccc3ccccc23)CC1 | -1.84
CC1CN(C(=O)CCC(=O)NCCCN2CCC(Cc3ccccc3)CC2)c2cc(Cl)ccc2O1 (stereo unspecified) | -9.24 (active)
COc1ccc(-c2cc(C(=O)N/N=C/c3cccnc3)c3ccccc3n2)c(OC)c1 | 0.47
O=C(Nc1ncccc1O)c1ccc(S(=O)(=O)N2CCCC2)cc1 | -0.16
COc1ccc(NC(=O)CSc2nnc(Cc3ccccc3)c(=O)n2N)cc1 | -1.28
CCOc1ccccc1-c1nc(CN2CCC(C(=O)N3CCOCC3)CC2)c(C)o1 | 0.57
COc1ccc(NC(=O)/C(Cl)=C(/Cl)S(=O)Cc2ccc(C)cc2)cn1 (stereo unspecified) | -5.16 (active)
CC(C)N(C(=O)c1ccc(-c2ccccc2F)cc1)C(C)C | -0.06
O=C1c2ccccc2C(=O)c2c1cccc2N1CCN(C/C=C/c2ccccc2)CC1 | 1.06
CCOC(=O)CN1C(=O)C(=O)c2cc(C)ccc21 | -1.78
Cc1ccn2c(=O)c(NC(=O)c3cccc4ccccc34)c(C)nc2c1 | -0.25
COc1ccccc1C(=O)Nc1ccccc1C(=O)Nc1ccccc1 | 1.53
Cc1nnc(SCC(=O)N2CCOCC2)[nH]c1=O | -0.42
COc1ccc(N2CCC(CNC(=S)Nc3c(C)cccc3C)C2)cc1 (stereo unspecified) | -6.34 (active)
CC(NC(=O)CNC(=O)Cc1cccc2ccccc12)c1ccc(S(N)(=O)=O)cc1 (stereo unspecified) | 1.18

SMILES | B-score
O=C(O)C1C2C=CC(C2)C1C(=O)NCc1ccccc1 (stereo unspecified) | -0.26
O=C(CCCN1CCc2[nH]c3ccc(F)cc3c2C1)c1ccc(F)cc1 | -7.87 (active)
COc1ccccc1NC(=O)COC(=O)c1ccccc1SCC(=O)N1CCCC1 | 1.77
CCOC(=O)c1c(NC(=O)CSc2nnc(C)c(=O)[nH]2)sc2c1CCC2 | 1.75
O=C(/C=C/c1ccc(Cl)c([N+](=O)[O-])c1)c1cccnc1 | -0.86
Clc1c(OCCCn2ccnc2)ccc2ccccc12 | -7.14 (active)
COc1ccc(CN2CCC(c3nc4ccc(Cl)cc4[nH]3)CC2)cc1 | -7.29 (active)
CC(=O)N1C(C)c2ccccc2C(C)(C)CC12CCCCC2 (stereo unspecified) | -6.43 (active)
Cc1ccc2nc(NC(=O)C3CSC4(C)CCC(=O)N34)sc2c1 (stereo unspecified) | -0.28
CCCc1nc(SCC(=O)Nc2ccc(S(=O)(=O)N(C)C)cc2)c2ccccc2n1 | 0.71
CCn1c(=N)n(CC(=O)c2cccc(OC)c2)c2ccccc21 | -0.01
COc1cc(/C=N/O)cc(Br)c1OS(=O)(=O)c1ccc(C)cc1 | -10.4 (active)
O=C(CCC1CCCCC1)Nc1cc(C(F)(F)F)ccc1N1CCOCC1 | -0.88
COC(=O)c1ccc(NC(=O)c2ccccc2NS(=O)(=O)c2ccccc2)cc1 | -0.07
CCn1cc(CN2CCC(C(=O)Nc3cccc(-c4cccc(Cl)c4)c3)CC2)cn1 | -6.62 (active)
COc1ccc(CN2CCN(Cc3ccc(OC)c(OC)c3OC)CC2)cc1 | 0.47
Cc1ccc(CN2CCN(c3ccccc3Cl)CC2)o1 | -1.98
COc1ccc(Cl)cc1NC(=O)CN(C)C(=O)c1cc(-c2cccs2)nn1-c1ccccc1 | -0.85
Cc1noc(C)c1CSCC(=O)Nc1ccc(Br)cc1Cl | 0.74
